Data: PubChem BioAssay (Tox21)
Results filed as inconclusive are left out. A call without a number means that no potency is given here. Calls of active or inactive are those of the source. Calls follow the shape of the dose curve; as a rule, active = well fitted cell-killing curve with a large enough effect in the repeat runs; inconclusive = weak or mixed curves, or effect the other way; inactive = flat fitted curve, though single readings scatter.

What was measured:
[1] = cAMP Responsive Elements (CRE) small molecule antagonists, cell-based qHTS assay: qHTS cell viability counter screen (AID 2060913); conditions: CRE-bla HEK293T viability, CellTiter-Glo luminescence, 5 h; series mostly up to 92.4 µM; also: nearly all actives have a fitted effect of over 40% in size
How it was run: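 HEK293T CRE-bla, 2,000 cells/well, 18 h preincubation; cpd in DMSO + NKH477 0.25 uM final, 3 h 37 C/5% CO2; LiveBLAzer 2 h RT, then CellTiter-Glo 30 min RT, luminescence.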

[2] = cAMP Responsive Elements (CRE) small molecule agonists, cell-based qHTS assay: qHTS cell viability counter screen (AID 2060914); conditions: CRE-bla HEK293T viability, CellTiter-Glo luminescence, 5 h; series mostly up to 92.4 µM; also: nearly all actives have a fitted effect of over 50% in size
How it was run: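 In the same wells as the reporter read, viability of CRE-bla HEK 293T cells was quantified by CellTiter-Glo luminescence after a 3 h compound exposure.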

In the case of `OCCc1ccccn1`, the Potency [1] is reported as “inactive” and the Potency [2] is reported as “inactive”.
In the case of `O=C(O)c1ccccc1Nc1cccc(C(F)(F)F)c1`, the Potency [1] is reported as “inactive” and the Potency [2] is reported as “inactive”.
With `CC(=O)CCc1ccc(O)cc1` the Potency [1] was “inactive” and the Potency [2] was “inactive”.
For `CCCCCCCCCCCCCCCC/C=C/C1CC(=O)OC1=O` (centres undefined), the Potency [1] was “inactive” and the Potency [2] was “inactive”.
With `CCCCCCCCCCCCCCBr` the Potency [1] was “inactive” and the Potency [2] was “inactive”.
With `COC(=O)c1ccccc1C(=O)c1ccc(OCCN2CCCCC2)cc1` the Potency [1] was “inactive” and the Potency [2] was “inactive”.
For `CN1C(C(=O)Nc2ccccn2)=C(O)c2sccc2S1(=O)=O`, the Potency [1] was “inactive” and the Potency [2] was “inactive”.
With `CCO[Si](C)(CCCOCC1CO1)OCC` (centres undefined) the Potency [1] was “inactive” and the Potency [2] was “inactive”.
With `Nc1ccc([N+](=O)[O-])c(N)c1` the Potency [1] was “inactive” and the Potency [2] was “inactive”.
In the case of `c1ccc(OCCOc2ccccc2)cc1`, the Potency [1] is reported as “inactive” and the Potency [2] is reported as “inactive”.
With `O=C1c2ccccc2C(=O)N1CCl` the Potency [1] was “inactive” and the Potency [2] was “inactive”.
In the case of `CCOc1ccc(NC(N)=O)cc1`, the Potency [1] is reported as “inactive” and the Potency [2] is reported as “inactive”.
In the case of `O=Cc1cc2ccccc2o1`, the Potency [1] is reported as “inactive” and the Potency [2] is reported as “inactive”.
With `CN1CCC[C@@H]1Cc1c[nH]c2ccc(CCS(=O)(=O)c3ccccc3)cc12` the Potency [1] was “inactive” and the Potency [2] was “inactive”.
With `CC(O)C(C)O` (centres undefined) the Potency [1] was “inactive” and the Potency [2] was “inactive”.
With `COc1ccc(C(=O)c2ccc(OC)cc2O)c(O)c1` the Potency [1] was “inactive” and the Potency [2] was “inactive”.
With `N#CCCOCCC#N` the Potency [1] was “inactive” and the Potency [2] was “inactive”.
In the case of `CC(C)CCCCCOC(=O)CCCCC(=O)OCCCCCC(C)C`, the Potency [1] is reported as “inactive” and the Potency [2] is reported as “inactive”.
With `O=C(c1ccc(O)cc1)c1ccc(Cl)cc1` the Potency [1] was “inactive” and the Potency [2] was “inactive”.
In the case of `CCOCCn1c(N2CCCN(C)CC2)nc2ccccc21`, the Potency [1] is reported as “inactive” and the Potency [2] is reported as “inactive”.
With `CCCCCCCC` the Potency [1] was “inactive” and the Potency [2] was “inactive”.
With `CCCCCCCCCCc1ccccc1` the Potency [1] was “inactive” and the Potency [2] was “inactive”.
For `O=C(O)c1ccc2c(c1)C(=O)OC2=O`, the Potency [1] was “inactive” and the Potency [2] was “inactive”.
With `CCCCCCCCSCC` the Potency [1] was “inactive” and the Potency [2] was “inactive”.
With `Cc1oc2c(NC(=O)c3c(Cl)cccc3Cl)cccc2c1C(C)(C)O` the Potency [1] was “inactive” and the Potency [2] was “inactive”.
For `CCCCCCCCCCCCOCC1CO1` (centres undefined), the Potency [1] was “inactive” and the Potency [2] was “inactive”.
In the case of `CCCCC/C(C=O)=C\c1ccccc1`, the Potency [1] is reported as “inactive” and the Potency [2] is reported as “inactive”.
With `CC(=O)CC(=O)Nc1ccccc1` the Potency [1] was “inactive” and the Potency [2] was “inactive”.
With `C1CC(COCC2CO2)CCC1COCC1CO1` (centres undefined) the Potency [1] was “inactive” and the Potency [2] was “inactive”.
In the case of `Cc1cc(=O)[nH]c(C(C)C)n1`, the Potency [1] is reported as “inactive” and the Potency [2] is reported as “inactive”.
For `C/C=C/C=N/NC(=O)c1ccncc1`, the Potency [1] was “inactive” and the Potency [2] was “inactive”.
In the case of `Cn1cc(C(=O)[C@@H]2CCc3nc[nH]c3C2)c2ccccc21`, the Potency [1] is reported as “inactive” and the Potency [2] is reported as “inactive”.
For `CCCCC(CC)COP(=O)(O)O` (centres undefined), the Potency [1] was “inactive” and the Potency [2] was “inactive”.
For `C=C(C)C(=O)NCCC[N+](C)(C)C`, the Potency [1] was “inactive” and the Potency [2] was “inactive”.
In the case of `O=C(O)c1cc(-c2ccccc2)nc2ccccc12`, the Potency [1] is reported as “inactive” and the Potency [2] is reported as “inactive”.
With `CN1C(=O)CC[C@H]1c1cccnc1` the Potency [1] was “inactive” and the Potency [2] was “inactive”.
For `CC1=C(O)C(=O)OC1C` (centres undefined), the Potency [1] was “inactive” and the Potency [2] was “inactive”.
In the case of `N=c1ccn2c(n1)O[C@H]1[C@H](O)[C@@H](CO)O[C@H]12`, the Potency [1] is reported as “inactive” and the Potency [2] is reported as “inactive”.
For `CC(C)NC[C@@H](O)COc1cccc2ccccc12`, the Potency [1] was “inactive” and the Potency [2] was “inactive”.
With `CCN1CCC[C@H]1CNC(=O)c1c(O)c(Cl)cc(Cl)c1OC` the Potency [1] was “inactive” and the Potency [2] was “inactive”.
In the case of `CCCCC(CC)CN` (centres undefined), the Potency [1] is reported as “inactive” and the Potency [2] is reported as “inactive”.
With `N#Cc1c(F)cccc1F` the Potency [1] was “inactive” and the Potency [2] was “inactive”.
For `COc1cccc(OC)c1`, the Potency [1] was “inactive” and the Potency [2] was “inactive”.
In the case of `O=CNNC=O`, the Potency [1] is reported as “inactive” and the Potency [2] is reported as “inactive”.
For `CCCCN(C)C`, the Potency [1] was “inactive” and the Potency [2] was “inactive”.
In the case of `O=C(O)c1cccc(N(Cc2cccnc2)c2ccc(OC(F)F)c(OC(F)F)c2)c1`, the Potency [1] is reported as “inactive” and the Potency [2] is reported as “inactive”.
In the case of `CN(C)Cc1ccccc1`, the Potency [1] is reported as “inactive” and the Potency [2] is reported as “inactive”.
With `S=C(NC1CCCCC1)NC1CCCCC1` the Potency [1] was “inactive” and the Potency [2] was “inactive”.
In the case of `C[C@@H]1C[C@H]2[C@@H]3CCC4=CC(=O)C=C[C@]4(C)[C@@]3(F)[C@@H](O)C[C@]2(C)[C@H]1C(=O)CO`, the Potency [1] is reported as “inactive” and the Potency [2] is reported as “inactive”.
For `Cc1cc(C)c(N)c(Cl)c1`, the Potency [1] was “inactive” and the Potency [2] was “inactive”.
For `CC(=O)N(CC(O)CN(C(C)=O)c1c(I)c(C(=O)NCC(O)CO)c(I)c(C(=O)NCC(O)CO)c1I)c1c(I)c(C(=O)NCC(O)CO)c(I)c(C(=O)NCC(O)CO)c1I` (centres undefined), the Potency [1] was “inactive” and the Potency [2] was “inactive”.
In the case of `CC1(C)C(O)C(C)(C)C1O` (centres undefined), the Potency [1] is reported as “inactive” and the Potency [2] is reported as “inactive”.
For `ClC(c1ccccc1)(c1ccccc1)c1ccccc1`, the Potency [1] was “inactive” and the Potency [2] was “inactive”.
For `COc1ccc(C(=O)N2CCN(CC(=O)N3CCOCC3)CC2)cc1`, the Potency [1] was “inactive” and the Potency [2] was “inactive”.
With `CCCCCCCCCCCCCC` the Potency [1] was “inactive” and the Potency [2] was “inactive”.
In the case of `O=C1CCc2cc(OCCCCc3nnnn3C3CCCCC3)ccc2N1`, the Potency [1] is reported as “inactive” and the Potency [2] is reported as “inactive”.
With `Cc1ccc(N/N=c2\c(=O)cc/c(=N\Nc3ccc(S(=O)(=O)O)cc3)c2=O)c(C)c1` the Potency [1] was “inactive” and the Potency [2] was “inactive”.
